Experimental findings from PubChem BioAssay (NCI) are described below.

This is part of a sample that, as a whole, favours compounds with a hit. Of some 79,000 tested, about 15% had one in any assay. Values without a mark were called inactive. The source made the active and inactive calls. No stated cut-off is given here; in the data, active means growth inhibition above about 70%; inactive means the rest.

Experiment [1] is described as follows: NCI Yeast Anticancer Drug Screen. Data for the rad50 strain (AID 155).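 Further: 0% = growth of vehicle-only cultures of the same strain.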 The conditions noted are these: S. cerevisiae rad50 strain growth inhibition; at 50.0 µM; active compounds read high. The method, boiled down:
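Growth of the mutant yeast was measured after compound exposure and referenced to vehicle-treated cultures.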

Experiment [2] in a line: NCI Yeast Anticancer Drug Screen. Data for the mec2-1 strain (AID 157). The conditions noted are these: S. cerevisiae mec2-1 strain, at 50.0 µM, active compounds read high. A digest of the protocol: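 Test agents were screened against the mec2-1 yeast strain, with defined DNA repair or cell cycle alteration. Growth was scored as inhibition against vehicle-only controls.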
A short description of experiment [3]: NCI Yeast Anticancer Drug Screen. Data for the sgs1 mgt1 strain (AID 161).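 Further: 0% = growth of cultures given vehicle only.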 The following applies: S. cerevisiae sgs1 mgt1 strain, at 50.0 µM, active compounds read high. A digest of the protocol:
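Mutant yeast exposed to compound; growth scored against vehicle-only wells.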

Experiment [4] can be described thus: NCI Yeast Anticancer Drug Screen. Data for the cln2 rad14 strain (AID 165).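 Further: 0% = growth equal to vehicle treated cultures.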 The conditions noted are these: S. cerevisiae cln2 rad14 strain, at 50.0 µM, active compounds read high. The method, boiled down: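 Growth of compound-exposed yeast (cln2 rad14 genotype) measured and expressed as inhibition relative to vehicle.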
Experiment [5] in a line: NCI Yeast Anticancer Drug Screen. Data for the bub3 strain (AID 167). The following applies: S. cerevisiae bub3 mutant strain, at 50.0 µM, active compounds read high. A digest of the protocol:
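Whole-cell yeast assay. The mutant strain was incubated with compounds, and growth inhibition was determined by comparison with vehicle-treated cells.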

Experiment [6] can be described thus: NCI Yeast Anticancer Drug Screen. Data for the mlh1 rad18 strain (AID 175). The following applies: S. cerevisiae mlh1 rad18 strain growth inhibition; at 50.0 µM; active compounds read high. The method, boiled down: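 In this whole-cell yeast screen, a strain with altered DNA damage repair is challenged with compound, and its growth is measured against matched vehicle-treated controls.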

For the compound `C=CCC(O)c1ccc(OC)c(OC)c1` (stereo unspecified), the growth inhibition in experiment [1] was 2.55%; in experiment [2], -3.3%; in experiment [3] it was -6.3%; in experiment [4], -19.1%; in experiment [5], 3.4%; in experiment [6], 0.55%.
As for `Cc1ccc(CCCCCOc2ccc(C3=NCCO3)cc2)s1`, the growth inhibition in experiment [1] is -2%; in experiment [2], 22.2%; in experiment [3] it was 22.4%; in experiment [4], -21%; in experiment [5], -3%; in experiment [6] it was -4.9%.
`COC(=O)C1(Cc2ccccc2)Cc2cc3c(cc2C1=O)CCC3` (stereo unspecified): the growth inhibition in experiment [1] was 20.9%; in experiment [2], 3.75%; in experiment [3], 8.5%; in experiment [4], 2.2%; in experiment [5], 34.8%; in experiment [6], -7.65%.
As to `BrCCCC1CCCCC1`, the growth inhibition in experiment [1] was -23.6%; in experiment [2], -41.7%; in experiment [3], -13.2%; in experiment [4], 2.1%; in experiment [5], -14.6%; in experiment [6], -14.7%.
Turning to `CCCC(=O)C(CC)C(=O)OCC` (stereo unspecified), the growth inhibition in experiment [1] was -8.7%; in experiment [2], -1.35%; in experiment [3], -3%; in experiment [4], -9.8%; in experiment [5], -0.25%; in experiment [6], 11.4%.
For the compound `CC1OC(O[C@H]2CC[C@]3(C)[C@H]4CC=C5[C@@H]6[C@@H](C)[C@H](C)CC[C@]6(C(=O)O)CC[C@@]5(C(=O)O)[C@]4(C)CC[C@H]3C2(C)C)C(O)C(O)C1O` (stereo partly specified), the growth inhibition is -17.5% in experiment [1]; -9.8% in experiment [2]; -10.6% in experiment [3]; -5.7% in experiment [4]; -13.7% in experiment [5]; -58.5% in experiment [6].
`CC(=O)c1cccc(NC(=O)Nc2ccc(Nc3ccccc3)cc2)c1`: the growth inhibition was 3.8% in experiment [1]; 6.5% in experiment [2]; 5.6% in experiment [3]; 2.6% in experiment [4]; 21.8% in experiment [5]; -0.8% in experiment [6].
For `Cc1ccc(CNC(=O)NCCCCCCNC(=O)NCc2ccc(C)cc2)cc1`, the growth inhibition is -29.4% in experiment [1]; -6.45% in experiment [2]; -9.95% in experiment [3]; -20.3% in experiment [4]; -2.95% in experiment [5]; -1.1% in experiment [6].
Turning to `CCCCN1CCSC1=S`, the growth inhibition was 99.5% (active) in experiment [1]; 99.7% (active) in experiment [2]; 98.2% (active) in experiment [3]; 98% (active) in experiment [4]; 99.5% (active) in experiment [5]; 99.5% (active) in experiment [6].
Turning to `COc1cc2ccnc([C@@H](OC(=O)c3ccccc3)c3ccc(OC)c(OC)c3OC)c2cc1OC`, the growth inhibition in experiment [1] was 10.4%; in experiment [2] it was 9.25%; in experiment [3], 40.9%; in experiment [4] it was 6.25%; in experiment [5] it was 0.05%; in experiment [6], 52.4%.
As to `CC(=O)CC1CCC(CC(C)=O)CC1` (stereo unspecified), the growth inhibition in experiment [1] is 13.1%; in experiment [2], 7.2%; in experiment [3], -13.3%; in experiment [4], -66.3%; in experiment [5], -4.1%; in experiment [6], -23.5%.
`CC1OC(n2cc(F)c(=O)[nH]c2=O)CCC1O` (stereo unspecified): the growth inhibition in experiment [1] is 7%; in experiment [2], 10.2%; in experiment [3], 33.2%; in experiment [4], -10.1%; in experiment [5], -29.2%; in experiment [6] it was -60.5%.
As to `CC(=O)Nc1ccc(C(=O)NN2C(=O)C(Cl)C2c2ccccc2)cc1` (stereo unspecified), the growth inhibition was -22.1% in experiment [1]; -18.4% in experiment [2]; -49.4% in experiment [3]; -10.2% in experiment [4]; -28.8% in experiment [5]; -28.6% in experiment [6].
As to `C=C(C)CC1CN2CCc3cc(OC)c(OC)cc3C2CC1=O` (stereo unspecified), the growth inhibition in experiment [1] was 25.3%; in experiment [2], 6.85%; in experiment [3] it was 24.8%; in experiment [4], 18.8%; in experiment [5] it was 43.6%; in experiment [6], 26.6%.
As for `CN(Cc1ccccc1)C(OCc1ccccc1)c1ccccc1` (stereo unspecified), the growth inhibition in experiment [1] is 3.15%; in experiment [2] it was -13%; in experiment [3], 10.1%; in experiment [4], -8.3%; in experiment [5], 20.4%; in experiment [6] it was 5.4%.
In the case of `O=C(NNC(=O)c1cccc(Br)c1)c1ccccc1`, the growth inhibition in experiment [1] is 4.05%; in experiment [2], -37.6%; in experiment [3], -0.1%; in experiment [4], 5.65%; in experiment [5], -7.15%; in experiment [6], -3.15%.
Turning to `O=C(O)Cc1cc2cccc([N+](=O)[O-])c2[nH]1`, the growth inhibition was 1.4% in experiment [1]; 6.65% in experiment [2]; 8.75% in experiment [3]; -1.85% in experiment [4]; -16.1% in experiment [5]; 9.2% in experiment [6].
For `COCCCNC(=O)C1C(=O)N(CCCOC)C(=O)/C1=N\N` (stereo unspecified), the growth inhibition in experiment [1] is 5.15%; in experiment [2], 21.1%; in experiment [3] it was 12.1%; in experiment [4], -9.3%; in experiment [5] it was -2.25%; in experiment [6], 17.1%.
Turning to `FC(F)(F)c1cccc(NC(=S)Nc2ccccc2S)c1`, the growth inhibition in experiment [1] is 24%; in experiment [2], 20.2%; in experiment [3], 27.4%; in experiment [4], 25.6%; in experiment [5] it was 9.95%; in experiment [6], 17%.
As to `O=C(O)C1(C(=O)O)CCCCC1.[NH-]CC1(C[NH-])CCCCC1.[Pt+2]`, the growth inhibition in experiment [1] is 21.8%; in experiment [2], 9.95%; in experiment [3] it was 27.8%; in experiment [4], 21.1%; in experiment [5], 5.85%; in experiment [6], 14.9%.
Turning to `CC(C)Cn1cnc2c(Sc3c([N+](=O)[O-])ncn3C)nc(N)nc21`, the growth inhibition in experiment [1] was 7.95%; in experiment [2], -14.1%; in experiment [3], -13.2%; in experiment [4], -1.4%; in experiment [5] it was 2.1%; in experiment [6] it was 7.15%.
